Experimental data: PubChem BioAssay (EPA / NIEHS)
Several values for one entry are separate records, joined by “and”; a condition that tells them apart may be missing. Equal entries are not always repeated. Some compounds were tested as several samples or in several runs, with calls that do not always agree. Activity calls are given as the source filed them. The calls were made as follows: active = hit-call score of the fitted dose curve at least 0.9, where 1 is the maximum; inactive = score below 0.9.

read-out: Forkhead box O1 (FOXO1), FOXO1 (gene 2308); assay: LTEA_HepaRG_FOXO1: Life Technologies and Expression Analysis (LTEA) Assay for Forkhead box O1 (FOXO1) using HepaRG (AID 2283456); conditions: mRNA level, 48 h; actives raise or lower the signal
Description: LTEA_HepaRG is a cell based, multiplexed-readout assay that uses HepaRG, a human liver cell line, with measurements taken at 48 hours after chemical dosing on a 96-well plate.LTEA_HepaRG_FOXO1 is one of 102 assay component(s) measured in the LTEA HepaRG cell culture assay. It is a marker of Cell proliferation, survival, death.Data from the assay component LTEA_HepaRG_FOXO1 was analyzed into 1 endpoint. This assay endpoint, LTEA_HepaRG_FOXO1, was analyzed with bidirectional fitting relative to DMSO as the negative control and baseline of activity. Using a type of inducible reporter, measures of mRNA induction for gain or loss-of-signal activity can be used to understand regulation of transcription factor activity. To generalize the intended target to other relatable targets, this assay endpoint is annotated to the dna binding intended target family, where the subfamily is forkhead box protein.
A total of 1060 chemcials from the ToxCast library were tested in eight-point concentration-response experiments. Cell culture and cytotoxicity assays were conducted at Thermo Fisher Scientific's Custom Services facility (Madison, WI). A single lot of human HepaRG cells (Thermo Fisher Scientific, Frederick, MD) was used for the cell culture experiments. 96-well format collagen type I coated plates of human HepaRG cells were prepared using established methods. Briefly, cryopreserved HepaRG cells were thawed, plated at a density of approximately 100,000 cells/well in HepaRG Thaw, Plate, and General Purpose media (HPRG770, Thermo Fisher Scientific), and incubated for 48 hours. 0.5% DMSO was selected as vehicle control to balance the requisite need of DMSO in HepaRG cultures to maintain differentiation (for example, baseline metabolism, proportions of hepatocytes vs. cholangiocytes), while enabling further hepatic receptor pathway activation (for example, PXR and CAR) in response to chemical exposure. 48 hours after plating, the culture medium was replaced with HepaRG Serum-Free Incudtion Media. Cells were exposed to each test chemical in duplicate and maintained in CO2 incubators for another 48 hours. Chemical plates were thawed to room temperature and 200x concentrations of treatment groups were prepared. 8-point conentration-reponse curves were made with the highest exposure at 100 uM, followed by half-log dilutions, all in 0.5% DMSO. Each test plate contained variouse controls, induction positive controls (1mM phenobarbital), cytotoxicity positive controls ([…] aflatoxin B1), vehicle controls (0.5% DMSO), and total lysis controls (0.5% DMSO). Cell morphology images were taken using an Essen IncuCyte FLR automated microscope, with six 96-well plates imaged in about 24 minutes. Images were captured and exported and JPEG files. Spent culture media was transfered to black-well plates for the LDH assay, and remaining media was sorted at -80 C for later use. Cells were treated with RLT buffer and frozen until shipped for gene expression analysis. Total RNA was isolated from the cell suspension in 75 uL of Buffer RLT (Qiagen, Germantown, MD 20874) by Quintiles/Expression Analysis (Durham, NC) using a custom isolation procedure. Total RNA from each plate well was transferred to a preamplification plate. Fluidigm's 96.96 Dynamic ArrayTM (Fluidigm, Amsterdam, the Netherlands) technology was used for gene expression analyses by quantitative reverse transcription polymerase chain reaction (qRT-PCR, performed by Quintiles/Expression Analysis, Durham, NC)89. Standard TaqManTM Assays (Applied Biosystems/ThermoFisher Scientific, Foster City, CA) were used to assess the expression of 93 genes selected based on their selectivity and sensitivity to important hepatic receptors known to be modulated by environmental chemicals; importance in human hepatocyte functionality; and hepatotoxicity. […]

| SMILES | outcome | AC50 |
| --- | --- | --- |
| C=CCC1=C(C)C(OC(=O)C2C(C=C(C)C)C2(C)C)CC1=O (stereo not given) | inactive |  |
| N#Cc1nn(-c2c(Cl)cc(C(F)(F)F)cc2Cl)c(N)c1S(=O)C(F)(F)F (stereo not given) |  | 87.4 µM (active) |
| C#CCOS(=O)OC1CCCCC1Oc1ccc(C(C)(C)C)cc1 (stereo not given) |  | 32 µM (active) |
| CC(C)(C)c1ccc(CSc2cnn(C(C)(C)C)c(=O)c2Cl)cc1 |  | 2.12 µM (active) |
| CN(C)C(=S)SSC(=S)N(C)C | inactive |  |
| CC1COC(Cn2cncn2)(c2ccc(Oc3ccc(Cl)cc3)cc2Cl)O1 (stereo not given) |  | 30 µM (active) |
| N#CC(CCc1ccc(Cl)cc1)(Cn1cncn1)c1ccccc1 (stereo not given) |  | 77.8 µM (active) |
| COC(=O)C(C)Oc1ccc(Oc2ccc(Cl)cc2Cl)cc1 (stereo not given) |  | 13.7 µM (active) |
| CCCN(CCC)c1c([N+](=O)[O-])cc(S(N)(=O)=O)cc1[N+](=O)[O-] | inactive | 90.2 µM (active) |
| CS/C(C)=N/OC(=O)N(C)SN(C)C(=O)O/N=C(\C)SC | inactive |  |
| OC(c1ccc(Cl)cc1)(c1cncnc1)c1ccccc1Cl (stereo not given) |  | 79 µM (active) |
| Cc1ccc(-c2c(Cl)nc(C#N)n2S(=O)(=O)N(C)C)cc1 |  | 50 µM (active) |
| CCCCNC(=O)OCC#CI | inactive |  |
| CCCCOC(=O)c1ccccc1C(=O)OCCCC | inactive |  |
| CNC(=O)ON=CC(C)(C)SC | inactive |  |
| O=C(O)c1nc(Cl)ccc1Cl | inactive |  |
| COC(=O)N(OC)c1ccccc1COc1ccn(-c2ccc(Cl)cc2)n1 |  | 50 µM (active) |
| CCON=C(CC)C1=C(O)CC(c2c(C)cc(C)cc2C)CC1=O (stereo not given) | inactive |  |
| COc1ccc(C(c2ccc(OC)cc2)C(Cl)(Cl)Cl)cc1 | inactive |  |
| CC(C)C1(C)N=C(c2nc3ccccc3cc2C(=O)O)NC1=O (stereo not given) | inactive |  |

| SMILES | outcome | AC50 |
| --- | --- | --- |
| COP(N)(=O)SC (stereo not given) | inactive |  |
| CO/C=C(/C(=O)OC)c1ccccc1Oc1cc(Oc2ccccc2C#N)ncn1 |  | 77.3 µM (active) and 70.5 µM (active) and 71.8 µM (active) |
| Cc1cc(Cl)ccc1OCC(=O)O | inactive |  |
| CCOC(=O)CC(SP(=S)(OC)OC)C(=O)OCC (stereo not given) | inactive |  |
| CCCC1COC(Cn2cncn2)(c2ccc(Cl)cc2Cl)O1 (stereo not given) |  | 76.1 µM (active) |
| CCCCNC(=O)n1c(NC(=O)OC)nc2ccccc21 | inactive |  |
| CC(C)Oc1cc(-n2nc(C(C)(C)C)oc2=O)c(Cl)cc1Cl | inactive |  |
| CCc1nn(C)c(C(=O)NCc2ccc(C(C)(C)C)cc2)c1Cl |  | 0.484 µM (active) |
| COc1nc(NC(C)C)nc(NC(C)C)n1 | inactive |  |
| Fc1ccc(Oc2ccnc3cc(Cl)cc(Cl)c23)cc1 | inactive |  |
| CON(C)C(=O)Nc1ccc(Cl)c(Cl)c1 | inactive |  |
| CCOP(=S)(OCC)SCn1c(=O)oc2cc(Cl)ccc21 | inactive |  |
| COc1cnc(OC)n2nc(NS(=O)(=O)c3c(OCC(F)F)cccc3C(F)(F)F)nc12 | inactive |  |
| CCNc1nc(Cl)nc(NC(C)C)n1 | inactive |  |
| CC1=C(C(=O)Nc2ccccc2)SCCO1 | inactive |  |
| Oc1ccccc1-c1ccccc1 | inactive |  |
| CCOC(=O)C(Cl)Cc1cc(-n2nc(C)n(C(F)F)c2=O)c(F)cc1Cl (stereo not given) | inactive |  |
| C=CC1(C)OC(=O)N(c2cc(Cl)cc(Cl)c2)C1=O (stereo not given) | inactive |  |
| O=C(Nc1ccccc1)Nc1ccnc(Cl)c1 | inactive |  |
